Assay results reported in publication PMC5540273 (PLoS ONE, 2017).

tested on: TAOK1; conditions: concentration: 1 μM, replicates: in singlicate; n = 1
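Further: KINOMEscan kinase panel screen.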

SMILES	%Inh [%]
[2H]C([2H])(c1cccc(C(F)(F)F)c1C)n1ccn2c(=O)nc(N3CCOCC3)cc12 [GSK2336394]	0
N#Cc1c(N2CCOCC2)sc(-c2ccn[nH]2)c1-c1ccc(Cl)cc1	0
CN(C1=C(c2ccccc2)C(=O)NC1=O)c1ccccc1 [SB-334860]	0
Cc1cn2c(=O)cc(N3CCOCC3)nc2n1Cc1cccc(Cl)c1Cl [GSK2334006]	0
Fc1ccc(-c2ncn(CCCN3CCOCC3)c2-c2cccnc2)cc1 [SB-211743]	0
O=c1cc(N2CCOCC2)nc2n(Cc3cccc(F)c3)ccn12 [GSK2297430]	0
O=C(Nc1cccc(-c2nn3ncccc3c2-c2ccnc(Nc3cccc(C(F)(F)F)c3)n2)c1)c1c(F)cccc1F [GSK299495]	44
Cc1c2ccc(N(C)c3ccnc(Nc4cccc(S(N)(=O)=O)c4)n3)cc2nn1Cc1ccccc1.Cl.Cl [GW787226]	0
O=C(Nc1n[nH]c2cc(-c3cccc(F)c3)ccc12)C1CC1 [SB-735464]	40
CCCCCc1nc2c(N)ncnc2n1CCCCC [SKF-97255]	0
Cc1ccc(C(=O)NCC(N)=O)cc1-n1c(C)cc(OCc2ccc(F)cc2F)c(Br)c1=O	0
NCC(NC(=O)c1cc(-c2cn[nH]c2)c(-c2ccnc3[nH]ccc23)s1)c1ccccc1.O=C(O)C(F)(F)F.O=C(O)C(F)(F)F (stereo not drawn) [GSK1325775]	91.9
COc1ccc(Nc2nccc(N3CCC(NC(=O)Nc4cccc(C(C)=O)c4)C3)n2)cc1 (stereo not drawn) [GSK1379731]	0
COCCNC(=O)c1ccc(-c2cc(C(=O)NC3CC3)cc(F)c2C)cc1 [GW868318]	29
COC(=O)Nc1nc2cc(Oc3ccc(NC(=O)Nc4cc(F)ccc4F)cc3)ccc2[nH]1.Cl [GW701424]	0
O=C(c1ccc(-c2cc(-c3c[nH]nc3-c3ccccn3)ccn2)cc1)N1CCOCC1 [GW812171]	0
NS(=O)(=O)c1cccc(-c2ccc3nccc(-c4cccc(S(N)(=O)=O)c4)c3c2)c1 [GW867253]	2
CN1c2ccc(CNc3ccc(F)cc3)cc2-c2c(cnn2C)S1(=O)=O	0

SMILES	%Inh [%]
O=c1cc(N2CCOCC2)nc2n(Cc3cccc(C(F)(F)F)c3)ccn12 [GSK2297543]	0
Nc1nccc(-c2c(-c3ccc(F)cc3)ncn2C2CCN(CC(F)(F)F)CC2)n1 [SB-236560]	0
O=c1cc(N2CCOCC2)nc2n(Cc3cccc(Cl)c3Cl)c(C3CC3)nn12 [GSK2358994]	0
Fc1ccc(-c2ncn(CCCN3CCOCC3)c2-c2ccccn2)cc1 [SB-211742]	0
CC(C)Oc1ccc2c(-c3ccnc(Nc4ccc(N5CCN(C)CC5)cc4)n3)cnn2n1 [GW696155]	76
COc1ccc(COc2cc(-n3cnc4ccccc43)sc2C(N)=O)cc1 [GSK1024304]	0
C[C@@H](Oc1cc(-n2cnc3ccc(NC(=O)NC(C)(C)C)cc32)sc1C(N)=O)c1ccccc1Cl [GSK346294]	0
Cl.Nc1ncnc2occ(-c3ccc(NC(=O)Nc4cc(C(F)(F)F)ccc4F)cc3)c12 [SB-707548]	13
COc1cc2c(cc1OCCN1CCN(C)CC1)ncc1c3ccc(C#N)cc3[nH]c21	0
O=C(NCCNc1ccnc(Nc2ccc(F)cc2)n1)Nc1ccccc1F [GSK1379880]	0
O=C(NCCNc1ccnc(Nc2ccc(F)cc2)n1)c1cc2ccccc2s1 [GSK1379874]	0
COc1cc2ncn(-c3cc(OCc4sccc4Cl)c(C(N)=O)s3)c2cc1OC [GSK448459]	0
Cc1cccc(-c2nc(-c3ccc(S(C)(=O)=O)cc3)sc2-c2ccncc2)c1	0
CCc1nc(-c2cccc(C)c2)c(-c2ccnc(NCc3ccccc3)c2)s1	0
c1ccc(-c2cc(-c3c[nH]nc3-c3ccccn3)ccn2)cc1 [GW576604]	0
COc1cc(Nc2nccc(N3CCC(NC(=O)c4cccc(NC(C)=O)c4)C3)n2)cc(OC)c1OC (stereo not drawn) [GSK1379754]	0
Cn1ccc2ncnc(Oc3ccc(NC(=O)Nc4ccncc4)c(Cl)c3)c21	0
Cl.Oc1cccc(Nc2ccnc3cc(-c4ccncc4)ccc23)c1 [GW494601]	0
